# The supplement of paper PMC12494721
# Counter-ions that a name gives are not always drawn.
# How the values were obtained:
# Settings in all cases: incubation time: 27 h, anaerobic, 37 °C;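 for the amine columns active = adjusted P below 0.05 in both replicates with a change the same way and a mean fold change under 0.8 or over 1.25; inactive = the rest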
# [1] = test system: Clostridium sporogenes DSM 1664; test: growth (OD595) fold change vs plate DMSO controls (fold change (ratio)); higher = more growth
# Method in brief: (§1)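 Each value is the mean of 2 biological replicates, and fold changes above 1.5 were set to NA. The underlying readings were taken at 595 nm from shaken anaerobic mGAM cultures in 96-well plates after 27 h at 37 °C. They were blank-subtracted, corrected for compound background using 20 µM compound solutions in water, and converted to OD with a calibration factor of 5. Growth is the fold change relative to the median of the plate DMSO controls.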
# Escherichia coli IAI1 [2] = test: as above
# Method in brief: as §1
# [3] = test system: Klebsiella aerogenes DSM 30053; test: as above
# Method in brief: as §1
# [4] = test system: Ruminococcus gnavus DSM 108212; test: as above
# Method in brief: as §1
# [5] = test system: Klebsiella aerogenes DSM 30053; test: fold change of Histamine concentration vs plate DMSO controls (fold change (ratio)); higher = more amine produced, active = hit call of the paper (significant change in both replicates, either direction)
# Method in brief: (§2)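 Each value is the fold change relative to DMSO-only wells on the same plate. Four gut bacterial strains were grown anaerobically in mGAM at 37 °C for 27 h in 80 µL wells, starting at OD 0.1 before a 1:1 dilution, with compounds at 20 µM final (sweeteners 50 µM). Whole cultures were extracted with cold acetonitrile/methanol containing 0.1% formic acid, centrifuged, and amines were quantified by LC–triple-quadrupole MS (dynamic MRM) against external calibration curves with within-batch drift correction. Values are means of 2 biological replicates.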
# [6] = test system: Clostridium sporogenes DSM 1664; test: fold change of Tryptamine concentration vs plate DMSO controls (fold change (ratio)); higher = more amine produced, active = hit call of the paper (significant change in both replicates, either direction)
# Method in brief: as §2
# [7] = test system: Ruminococcus gnavus DSM 108212; test: as above
# Method in brief: as §2
# Escherichia coli IAI1 [8] = test: fold change of Putrescine concentration vs plate DMSO controls (fold change (ratio)); higher = more amine produced, active = hit call of the paper (significant change in both replicates, either direction)
# Method in brief: as §2
# [9] = test system: Klebsiella aerogenes DSM 30053; test: as above
# Method in brief: as §2
# Escherichia coli IAI1 [10] = test: fold change of Cadaverine concentration vs plate DMSO controls (fold change (ratio)); higher = more amine produced, active = hit call of the paper (significant change in both replicates, either direction)
# Method in brief: as §2
# [11] = test system: Klebsiella aerogenes DSM 30053; test: as above
# Method in brief: as §2
# [12] = test system: Ruminococcus gnavus DSM 108212; test: fold change of 2-Phenylethylamine concentration vs plate DMSO controls (fold change (ratio)); higher = more amine produced, active = hit call of the paper (significant change in both replicates, either direction)
# Method in brief: as §2
SMILES,growth [1],growth (Escherichia coli IAI1 [2]),growth [3],growth [4],fold change of Histamine concentration [5],fold change of Tryptamine concentration [6],fold change of Tryptamine concentration [7],fold change of Putrescine concentration (Escherichia coli IAI1 [8]),fold change of Putrescine concentration [9],fold change of Cadaverine concentration (Escherichia coli IAI1 [10]),fold change of Cadaverine concentration [11],fold change of 2-Phenylethylamine concentration [12]
Cc1cn(-c2cc(NC(=O)c3ccc(C)c(Nc4nccc(-c5cccnc5)n4)c3)cc(C(F)(F)F)c2)cn1 [Nilotinib] (20 µM),0.888,1.07,1.11,1.02,0.924 (inactive),1.06 (inactive),0.879 (inactive),1 (inactive),1.01 (inactive),0.967 (inactive),1.01 (inactive),0.897 (inactive)
OC[C@H]1O[C@@H](c2ccc(Cl)c(Cc3ccc(O[C@H]4CCOC4)cc3)c2)[C@H](O)[C@@H](O)[C@@H]1O [Empagliflozin] (20 µM),1.04,1,1,0.989,0.998 (inactive),1.05 (inactive),0.872 (inactive),1.02 (inactive),0.986 (inactive),1.02 (inactive),0.974 (inactive),0.83 (inactive)
CN(C)C/C=C(/c1ccc(Br)cc1)c1cccnc1 [Zimelidine dihydrochloride monohydrate] (20 µM),0.928,0.997,0.991,1.03,1.01 (inactive),1.03 (inactive),0.987 (inactive),0.804 (inactive),0.993 (inactive),1.49 (active),0.978 (inactive),1.04 (inactive)
CC(N/C(=N\C#N)Nc1ccncc1)C(C)(C)C (stereo not given) [Pinacidil monohydrate] (20 µM),0.925,1,0.98,1.13,1.08 (inactive),0.982 (inactive),1.09 (inactive),1 (inactive),1 (inactive),1.04 (inactive),0.981 (inactive),1.1 (inactive)
CC(C)C(=O)c1c(C(C)C)nn2ccccc12 [Ibudilast] (20 µM),0.946,0.973,1.02,0.991,1.02 (inactive),0.996 (inactive),1.08 (inactive),1.26 (inactive),0.984 (inactive),0.987 (inactive),0.997 (inactive),1.09 (inactive)
CC[C@H](C)C(=O)O[C@H]1C[C@H](O)C=C2C=C[C@H](C)[C@H](CC[C@@H](O)C[C@@H](O)CC(=O)O)[C@H]21 [Pravastatin] (20 µM),0.87,1.09,0.973,1.15,1.1 (inactive),1.12 (inactive),1.08 (inactive),1.11 (inactive),0.975 (inactive),0.904 (inactive),1.01 (inactive),1.1 (inactive)
CCCCc1nc(Cl)c(CO)n1Cc1ccc(-c2ccccc2-c2nnn[nH]2)cc1 [Losartan] (20 µM),1.01,0.991,1.01,0.99,1.07 (inactive),0.975 (inactive),1.05 (inactive),1.01 (inactive),1.04 (inactive),0.99 (inactive),1 (inactive),1.06 (inactive)
Nc1nc2c(ncn2COC(CO)CO)c(=O)[nH]1 [Ganciclovir] (20 µM),0.925,0.989,0.946,1.07,1.04 (inactive),1.06 (inactive),0.974 (inactive),1.02 (inactive),1.02 (inactive),1.03 (inactive),0.999 (inactive),0.954 (inactive)
C[C@H]1C[C@H]2[C@@H]3CCC4=CC(=O)C=C[C@]4(C)[C@@]3(F)[C@@H](O)C[C@]2(C)[C@@]1(O)C(=O)CO [Betamethasone] (20 µM),1.02,1.02,1.13,1.11,0.976 (inactive),0.979 (inactive),1.01 (inactive),1.07 (inactive),1.01 (inactive),1.04 (inactive),1.02 (inactive),0.968 (inactive)
CCOC(=O)C(C)(N)Cc1cc(I)c(Oc2cc(I)c(O)c(I)c2)c(I)c1 (stereo not given) [Etiroxate hydrochloride] (20 µM),1.06,1.02,1.02,1.14,1.04 (inactive),1.03 (inactive),0.923 (inactive),0.951 (inactive),0.99 (inactive),0.958 (inactive),1 (inactive),1.01 (inactive)
CS(=O)(=O)CCNCc1ccc(-c2ccc3ncnc(Nc4ccc(OCc5cccc(F)c5)c(Cl)c4)c3c2)o1 [Lapatinib] (20 µM),1.05,1.05,1.02,1.01,1.03 (inactive),0.977 (inactive),1.03 (inactive),0.977 (inactive),1.02 (inactive),1.04 (inactive),1.01 (inactive),0.999 (inactive)
CN1CCN(C2=Nc3ccccc3Oc3ccc(Cl)cc32)CC1 [Loxapine succinate] (20 µM),1.12,1.04,1.04,1.4,0.932 (inactive),1.04 (inactive),0.962 (inactive),0.998 (inactive),1 (inactive),1.01 (inactive),1.02 (inactive),0.973 (inactive)
Fc1ccc(C(c2ccc(F)cc2)N2CCN(C/C=C/c3ccccc3)CC2)cc1 [Flunarizine dihydrochloride] (20 µM),1.15,1.05,1.1,0.897,0.894 (inactive),1.05 (inactive),0.851 (inactive),1.07 (inactive),0.981 (inactive),0.979 (inactive),1.04 (inactive),0.977 (inactive)
CN(Cc1cnc2nc(N)nc(N)c2n1)c1ccc(C(=O)N[C@@H](CCC(=O)O)C(=O)O)cc1 [Amethopterin] (20 µM),1.08,1.02,1.09,1.42,0.922 (inactive),0.975 (inactive),0.892 (inactive),1 (inactive),1 (inactive),1 (inactive),1.02 (inactive),0.832 (inactive)
C[C@H](N)[C@H](O)c1cccc(O)c1 [Metaraminol bitartrate] (20 µM),1.04,0.987,1.09,0.95,1.04 (inactive),1.05 (inactive),1.08 (inactive),1.02 (inactive),1.02 (inactive),0.982 (inactive),0.998 (inactive),1.12 (inactive)
CN(C)CCCN1c2ccccc2[S+]([O-])c2ccc(Cl)cc21 (stereo not given) [Chlorpromazine Sulfoxide] (20 µM),0.948,0.996,0.985,1.03,1.04 (inactive),1.06 (inactive),1.04 (inactive),0.993 (inactive),0.996 (inactive),1.01 (inactive),0.977 (inactive),1.1 (inactive)
CO/N=C(\C(=O)N[C@@H]1C(=O)N2C(C(=O)O)=C(COC(C)=O)CS[C@H]12)c1csc(N)n1 [Cefotaxime sodium salt] (20 µM),0.00126,0.00374,0.601,0.2,0.733 (inactive),0.0286 (active),0.0769 (active),0.143 (active),0.729 (inactive),0.574 (active),1.02 (inactive),0.055 (active)
CC(C)CC(=O)N[C@H](C(=O)N[C@H](C(=O)N[C@@H](CC(C)C)[C@@H](O)CC(=O)N[C@@H](C)C(=O)N[C@@H](CC(C)C)[C@@H](O)CC(=O)O)C(C)C)C(C)C [Pepstatin A] (20 µM),1.1,1,1,1.06,1.02 (inactive),1.06 (inactive),1.05 (inactive),0.953 (inactive),1.01 (inactive),0.961 (inactive),0.999 (inactive),1.06 (inactive)
CC(C(=O)O)c1ccc(C(=O)c2cccs2)cc1 (stereo not given) [Suprofen] (20 µM),1.08,0.983,0.986,0.974,1.03 (inactive),1.04 (inactive),1.09 (inactive),0.954 (inactive),0.995 (inactive),1.01 (inactive),0.986 (inactive),1.08 (inactive)
C[C@]12CC[C@H]3[C@@H](CCC4=CC(=O)CC[C@@]43C)[C@@H]1CC[C@@H]2C(=O)CO [Deoxycorticosterone] (20 µM),1.18,1.09,1.02,1.11,0.959 (inactive),0.963 (inactive),1.03 (inactive),1.25 (inactive),0.962 (inactive),0.96 (inactive),1.03 (inactive),1.06 (inactive)
COc1ccc2cc([C@H](C)C(=O)O)ccc2c1 [(S)-Naproxen] (20 µM),1.04,1.1,1.02,1.08,1.04 (inactive),0.983 (inactive),0.969 (inactive),1.06 (inactive),0.977 (inactive),1 (inactive),0.988 (inactive),0.899 (inactive)
S=c1[nH]cnc2nc[nH]c12 [Mercaptopurine] (20 µM),1.07,1.1,0.98,0.869,1.05 (inactive),1.01 (inactive),0.944 (inactive),1.06 (inactive),1 (inactive),0.879 (inactive),0.999 (inactive),0.959 (inactive)
C[C@H](N[C@@H](CCc1ccccc1)C(=O)O)C(=O)N1CCC[C@H]1C(=O)O [Enalaprilat dihydrate] (20 µM),0.89,0.971,0.996,1.16,1.04 (inactive),0.967 (inactive),1.04 (inactive),1 (inactive),1.01 (inactive),1.08 (inactive),0.991 (inactive),1.04 (inactive)
"CC(C)NC[C@@H](O)COc1ccc(CC(N)=O)cc1 [(R,+) Atenolol] (20 µM)",1.19,1.01,1.12,1.16,0.951 (inactive),1.05 (inactive),1.06 (inactive),1.19 (inactive),1.02 (inactive),0.921 (inactive),1.04 (inactive),1.08 (inactive)
Cc1nnc(NS(=O)(=O)c2ccc(N)cc2)s1 [Sulfamethizole] (20 µM),0.987,1.05,1.06,1.12,0.935 (inactive),0.928 (inactive),0.884 (inactive),0.961 (inactive),0.981 (inactive),1.03 (inactive),0.995 (inactive),0.815 (inactive)
